tim10-1 inh = inhibits growth of tim10-1 mutant yeast | S. cerevisiae tim10-1 ts strain growth, BacTiter-Glo, 24 h | inhibition, % at 20 µM | AID 463190 | 330,000 compounds, 2.2% hits;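 active means inhibition of at least 40%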;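 further: mutant grown at 25 °C; 0% = DMSO wells with yeast and 100% = wells holding no yeast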
tim23-1 inh = growth inhibitors of tim23-1 mutant yeast; S. cerevisiae tim23-1 growth, BacTiter-Glo luminescence, 24 h; inhibition, % at 20 µM; 330,000 compounds, 1.3% hits;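 active means growth inhibition of the mutant yeast at or above 50%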;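 further: temperature-sensitive mutant grown at 25 °C; plate controls were DMSO-treated mutant yeast for no effect and medium wells lacking yeast for full effect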
MPTP inh = permeability transition pore inhibition; isolated mouse mitochondria, Ca2+ swelling absorbance, 30 min; inhibition, % at 10 µM; 360,000 compounds, 1.4% hits; AID 602449;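 active means inhibition of 50% or more, scaled per plate between neutral and stimulator controls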;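 further: 0% = DMSO wells given calcium and 100% = 1 mM EGTA wells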
Mdm2-MdmX inh = disrupts the human Mdm2-MdmX interaction; SaOS-2 split-luciferase Mdm2/MdmX complementation, luminescence; O15151+Q00987; inhibition, % at 8 µM; AID 485346; 330,000 compounds, 3% hits;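 active means inhibition of at least 50% at 8 µM in the primary screen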
TIM10 inh = TIM10 yeast growth inhibition. S. cerevisiae TIM10 strain growth, BacTiter-Glo luminescence, 24 h. inhibition, % at 10 µM. 330,000 compounds, 1.4% hits;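 active means inhibition of 40% or more at the single tested concentration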;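 further: wild-type TIM10 isogenic control strain grown at permissive 25 °C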
MPTP counter = mitochondrial membrane potential, counter-screen; shares compounds with MPTP inh; isolated mitochondria, Rhodamine 123 fluorescence; inhibition, % at 10 µM; 5,000 compounds, 78% hits; AID 624504; in the data active means inhibition above about 22%;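 further: 0% = DMSO vehicle and 100% = positive control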
The depositor's hits bear a star; x = no result shown; + = active, no number. Only some compounds are listed: those with a hit (about 6.3% of all), similar ones and a draw of the others.

SMILES	tim10-1 inh	tim23-1 inh	MPTP inh	Mdm2-MdmX inh	TIM10 inh	MPTP counter
O=C(COC(=O)c1cc(S(=O)(=O)N2CCc3ccccc3C2)ccc1Cl)NCc1ccco1	17	33	0	16	-8	x
Cn1c(=O)c2c(ncn2CC(=O)OCC(=O)c2ccc(OC(F)F)cc2OC(F)F)n(C)c1=O	x	x	-1	x	x	x
CC(=O)c1cc(C#N)c(Oc2cccc(C(F)(F)F)c2)nc1C	-32	-8	0	13	-38	x
O=C(CSc1nc2ccccc2s1)NNC(=S)Nc1ccc(Cl)cc1	21	8	93*	25	22	86*
O=[N+]([O-])c1ccc(N/N=C2\CC3CC=CC23)c([N+](=O)[O-])c1 (configuration not stated)	32	26	92*	20	34	75*
COc1cccc(C2c3cc4c(cc3OC(C)(N3CCCC3)C2C)OCO4)c1O (configuration not stated)	x	x	0	x	x	x
CCC1Cc2c(nc(N)c3c(N)nc(N4CCCCC4)c(C#N)c23)O1 (configuration not stated)	31	38	-1	35	22	x
CCOC(=O)c1[nH]c(C)c(/C(O)=C2\C(=O)C(=O)N(CCN3CCOCC3)C2c2cccs2)c1C (configuration not stated)	7	-5	+	25	1	1
CC(=O)c1ccc2c3c(cc(C)c2c1)CCCC3	x	x	1	x	x	x
FC(F)(F)c1cccc(NC(=S)NCc2ccccn2)c1	33	33	8	-21	20	x
CCCCCCN1CCN(C2CN(C3CCCCC3)S(=O)(=O)C2)CC1 (configuration not stated)	x	x	1	x	x	x
N#Cc1c(NC(=O)CSc2nc(N)cc(=O)[nH]2)sc2c1CCCCCC2	-5	-2	83*	25	1	59*
CCCOc1cc(N(CC)CC)ccc1/C=C(/C#N)c1nc2ccc(C)cc2[nH]1	11	20	78*	49	0	57*
COC(=O)c1ccc(Cn2cnc3c(Cl)ncnc32)cc1	x	x	0	x	x	x
O=C(/C(=N\Nc1ccc([N+](=O)[O-])cc1)Sc1nnnn1-c1ccccc1)c1ccccc1	-4	-1	94*	4	-4	90*
CC(C(=O)Nc1ccccc1)c1ccc(-c2ccccc2)c(F)c1 (configuration not stated)	-25	-8	86*	36	-23	122*
O=C(NCCNc1ccnc2cc(Cl)ccc12)c1ccccc1F	5	9	75*	12	-2	57*
Cc1cc2nc(-c3ccccc3)c(Cc3ccccc3)n2c(C)c1Br	x	x	-1	x	x	x
COCCNCC(O)CON=C1c2ccccc2-c2ccccc21 (configuration not stated)	15	3	2	16	-2	x
CCN(CC)CCn1c2ccccc2c2nc3ccccc3nc21	9	16	-1	-29	6	x
O=NN(CCc1ccncc1)c1ccc(OCc2ccccc2)cc1	-12	-471	93*	17	1	89*
CC(=O)c1c(C)[nH]c(C(=O)OCCCCN2C(=O)c3ccccc3C2=O)c1C	0	10	103*	29	16	91*
S=C(Nc1ccc(Oc2ccc(NC(=S)NC3CCCCC3)cc2)cc1)NC1CCCCC1	12	21	70*	22	16	52*
S=C(NCc1cccc(Cl)c1)NC1CCCCC1	21	25	77*	19	24	67*
CCN(CC)CCNc1cccc2sc3ccccc3c(=O)c12	x	x	1	x	x	x
FC(F)(F)c1cccc(NC(=S)NC2CCCC2)c1	37	46	100*	10	33	83*
CC(=O)SC1CC(=O)N(c2c(C)cccc2C)C1=O (configuration not stated)	27	23	-1	31	11	x
CCN(CC)CCNc1ccc(CO)c2oc3ccccc3c(=O)c12	x	x	0	x	x	x
CC(O)CNc1nc2sc3c(c2c(=O)n1CCc1ccccc1)CCCCC3 (configuration not stated)	35	41	27	7	26	x

Bioassay records deposited in PubChem BioAssay by Sanford-Burnham Center for Chemical Genomics.
